Test results as given in PubChem BioAssay AID2058 (Sanford-Burnham Center for Chemical Genomics, 2009).
About 150 (0.052%) of roughly 290,000 compounds were called active. The full list was thinned out, with actives kept by preference. Entries with a potency or affinity are not part of this list. Values without a mark were called inactive.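 How the source made its calls: active means inhibition of at least 50% with at least 30 cells and total cytoplasm GFP at most 10,000,000; inconclusive means under 30 cells or total GFP of 10,000,000 plus; inactive means the rest.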

Molecular target: G-protein coupled receptor 35 (Homo sapiens) (UniProt Q9HC97)
Sequence (Q9HC97 whole entry, looked up): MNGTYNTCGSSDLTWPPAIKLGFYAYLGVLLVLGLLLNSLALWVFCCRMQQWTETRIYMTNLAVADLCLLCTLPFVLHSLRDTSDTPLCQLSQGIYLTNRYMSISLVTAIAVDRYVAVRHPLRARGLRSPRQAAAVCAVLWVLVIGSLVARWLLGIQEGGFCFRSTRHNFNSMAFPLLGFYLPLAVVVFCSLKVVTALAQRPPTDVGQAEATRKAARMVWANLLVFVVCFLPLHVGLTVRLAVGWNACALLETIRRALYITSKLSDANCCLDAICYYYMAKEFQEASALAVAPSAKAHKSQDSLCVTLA
Test: inhibition of zaprinast-stimulated GPR35 beta-arrestin translocation – imaging, U2OS, beta-arrestin-GFP, zaprinast agonist, primary screen (AID 2058)
Conditions: zaprinast antagonism, at 10 µM, hits give high values

Compound | inhibition
O=C(NNC(=S)Nc1ccc(F)cc1F)c1ccco1 | -12.7%
COc1ccc(S(=O)(=O)N2CCN(c3ccccn3)CC2)cc1OC | 2.6%
COc1ccccc1NC(=O)Cn1c(=O)n(C)c(=O)c2sc3c(c21)COC(C)(C)C3 | 5.9%
CCN(CC)c1ccc2c(Cl)cc(=O)oc2c1 | 4.5%
Cc1c(NC(=S)N/N=C/c2ccc(N(C)C)cc2)c(=O)n(-c2ccccc2)n1C | 5.5%
O=c1c(Cl)c(Cl)cnn1Cc1ccc(F)cc1 | 49.1%
Cc1ccc(NC(=O)C2C(c3ccccc3)C=CC(c3ccccc3)C2C(=O)O)cc1 (stereo not given) | -4.3%
COC(=O)c1sc(N2C(=O)C(O)=C(C(=O)c3ccc(C)o3)C2c2ccc([N+](=O)[O-])cc2)nc1C (stereo not given) | -3.4%
COc1cccc(/C=C2/SC(=S)N(CCCC(=O)Nc3ccc(O)cc3)C2=O)c1 | 24%
Cc1[nH]c(=O)[nH]c(=O)c1S(=O)(=O)N1CCCC(C(=O)N2CCN(c3ccccc3Cl)CC2)C1 (stereo not given) | 3.5%
CCOC(=O)CC1C(=O)NCCN1C1CCCC1 (stereo not given) | 9.7%
O=C(CNC(=O)N1CC(=O)Nc2ccccc21)Nc1ccc(F)c(Cl)c1 | -6.4%
CCN1C(=O)/C(=C/C=C2/Sc3ccccc3N2CCO)SC1=S | -15.5%
O=S(=O)(Nc1cc2nc3ccccc3nc2n1Cc1ccccc1)c1ccc(Cl)cc1 | 85.4% (active)
Cc1ccc2[nH]cc(/C=C/c3cc[n+](C)cc3)c2c1 | 29.2%
CCOC(=O)N1CC=C2C(C#N)=C(N)C(C#N)(C#N)[C@H](c3ccsc3)[C@H]2C1 | 7.2%
CC(C)CNS(=O)(=O)c1ccc2c(c1)OCCO2 | 13.4%
COc1ccc(-c2nc(-c3cccc(C)c3)nc(Cl)c2C#N)cc1 | 13.1%
CCOc1cccc(/C=C(/C#N)c2nc3ccccc3[nH]2)c1OCC(=O)O | -3.5%
Cc1ccc2nc(/C(C#N)=C/c3ccccc3C(=O)O)[nH]c2c1 | -7.1%
CSC1=NSC2=NC(=O)/C(=C/c3coc4ccccc4c3=O)C(=N)N12 | 4.5%
CCCCn1c(=N)n(CC(=O)c2ccc(OC)cc2)c2ccccc21 | -0.5%
O=C(CSc1nnc(C2CCCCC2)o1)N1CCCCC1 | 11.7%
CCc1cccc2c(C(=O)C(F)(F)F)cn(CC(=O)N3CCOCC3)c12 | 7.2%

Compound | inhibition
COc1ccc(NC(=O)/C(Cl)=C(/Cl)S(=O)Cc2ccc(Cl)cc2)cn1 (stereo not given) | 3.1%
CSc1nc2ccccc2cc1/C=C(\C#N)c1cccc(Cl)c1 | 3.7%
CN1CC=C2C(C#N)=C(N)C(C#N)(C#N)C(Cc3ccccc3)C2C1 (stereo not given) | 53.4% (active)
Cc1ccc(/C=C2/SC(=S)N(CCCC(=O)Nc3ccc(O)cc3)C2=O)cc1 | 36.2%
COc1ccc(C2Nc3cc(OC)ccc3-n3cccc32)cc1 (stereo not given) | 7%
Cc1cc(=O)cc(C)n1-c1ccc(Cl)cc1 | -8.7%
CN(C)C=NC(=O)c1ccc(N2CCN(c3ncc(C(F)(F)F)cc3Cl)CC2)cc1 | 14.6%
O=S(=O)(Nc1ccc(O)c(NS(=O)(=O)c2ccccc2)c1)c1ccccc1 | -5.8%
O=C(COC(=O)Cc1ccsc1)Nc1ccc(Cl)c(S(=O)(=O)N2CCOCC2)c1 | 23.9%
O=C(CCN1C(=O)/C(=C/c2ccc(Cl)cc2)SC1=S)Nc1ccc(C(=O)O)cc1 | 6.4%
CCc1ccc(/C=C2/SC(=S)N(CCC(=O)Nc3cccc(C(=O)O)c3)C2=O)cc1 | -9.9%
NNC(=O)c1sc(-c2ccc(Cl)cc2)cc1N | 10.1%
NC(=O)c1cc2cc([N+](=O)[O-])ccc2oc1=O | -20%
O=S(=O)(Nc1nc2ccccc2nc1-[n+]1ccccc1)c1ccc(Cl)cc1 | -1.7%
COc1cccc(C2N=C(c3ccccc3C)NO2)c1OC (stereo not given) | 13.2%
Cc1ccc(Cn2ncc3c(N4CCN(c5ccc(C)cc5)CC4)ncnc32)cc1 | 1.6%
CCOC(=O)N1CC=C2C(C#N)=C(N)C(C#N)(C#N)[C@H](c3ccc(OCC)c(OCC)c3)[C@H]2C1 | -0.6%
CC(=O)N1C=Cc2c(c(C)c3c([nH]c4ccccc43)c2C)C1 | 71.5% (active)
CCOC(=O)C1=C(Cc2ccc(C)cc2)C(=O)c2ccccc2C1=O | 5%
CN1CC=C2C(C#N)=C(N)C(C#N)(C#N)[C@H](c3cccc(Cl)c3)C2C1 (stereo not given in full) | 101% (active)
CC(C)[C@H](Nc1ccc(S(=O)(=O)N2CCOCC2)cc1[N+](=O)[O-])C(=O)OCC(=O)N(C(C)C)C(C)C | 11.5%
CSc1ccc(C2c3[nH]c4ccccc4c3CCN2C(=O)c2ccnn2C)cc1 (stereo not given) | -11.7%
CCCN1C=CC(=C/C=C(\C#N)C(=O)OCC)C=C1 | 7.2%
O=C(OCc1cc(Cl)ccc1OC(F)F)c1ccc([N+](=O)[O-])o1 | 8.7%

Compound | inhibition
CC(NC(=O)CN1CCCC1)C12CC3CC(CC(C3)C1)C2 (stereo not given) | 1.4%
O=C(CCCN1C(=O)/C(=C/c2cccs2)SC1=S)Nc1ccc(O)c(C(=O)O)c1 | 99.6% (active)
O=C(CSc1nnc(-c2ccc(F)cc2)o1)c1ccc2c(c1)OCCO2 | 11.5%
CC(=O)N1CC=C2C(C#N)=C(N)C(C#N)(C#N)C(CCc3ccccc3)C2C1 (stereo not given) | -5.1%
Nc1c(C(=O)Nc2nccs2)sc2nc(-c3cccs3)cc(C(F)(F)F)c12 | 14.2%
O=C(/C=C/c1ccncc1)c1cc(Cl)ccc1O | 96.6% (active)
O=C(N/N=C/c1cccs1)[C@H]1C[C@@H]1c1ccccc1 | 9.8%
O=[N+]([O-])c1c(Nc2cccc(O)c2)cc(Cl)c2nonc12 | 35%
CC[n+]1c(/C=C/c2ccc(N(C)C)cc2)ccc2ccccc21 | 6.3%
O=C(NCC1CCCO1)c1cc2cc(Cl)ccc2[nH]1 (stereo not given) | 2.4%
Oc1ccccc1C1=NN(c2ccccc2)C(c2ccc(F)cc2)C1 (stereo not given) | 1.5%
CCOC(=O)CC1C(=O)NCCN1c1nc2ccc(C)cn2c(=O)c1/C=C1\SC(=S)N(C(C)CC)C1=O (stereo not given) | 43.7%
CCOC(=O)c1ccccc1NC(=O)Cn1cnc2c(oc3ccccc32)c1=O | 8.3%
COc1ccc(/C=C/C(=O)NCC(=O)N/N=C/c2ccc(OC)cc2)cc1 | 9%
C[N+]1=C(/C=C/Nc2ccccc2Cl)C(C)(C)c2ccccc21 | 6.8%
COC(=O)C1CN(S(=O)(=O)c2cc(OC)ccc2OC)CCS1 (stereo not given) | -8.4%
CN(Cc1nc(-c2cccc(Cl)c2)no1)C1CCOCC1 | -8.4%
O=C(Nc1ccc(Cl)c(S(=O)(=O)N2CCOCC2)c1)c1ccccc1-c1ccc(C(F)(F)F)cc1 | -5.3%
COc1cc(C2C3CN(C)CC=C3C(C#N)=C(N)C2(C#N)C#N)ccc1OC(C)C (stereo not given) | 16.1%
O=C(CCCC(=O)N(c1ccc(F)cc1)C(C(=O)NC1CCCC1)c1ccc(O)cc1)Nc1ccccn1 (stereo not given) | 6.8%
N#C/C(=C/c1ccc(N2CCCCCC2)o1)c1ccc(Cl)cc1 | 87.6% (active)
CC[n+]1c(C=C2C=C(C)OC(C)=C2)sc2ccccc21 | 11.8%
Cc1ccccc1N1CCN(C2CCCN(C(=O)c3ccc(Cl)s3)C2)CC1 (stereo not given) | 0.1%
CC(C)(C)c1ccc2c(c1)C(=O)c1ccccc1C2=O | -1.9%

Compound | inhibition
COC(=O)C1=C(C)N=C2SCCC(=O)N2C1c1cc(Br)ccc1OC (stereo not given) | -10.8%
O=C1CCCN2N=C(SCC(=O)Nc3ccccc3C(F)(F)F)SC2=N1 | 1.9%
O=C(CCN1C(=O)/C(=C/c2ccc(Cl)cc2)SC1=S)Nc1cccc(C(=O)O)c1 | 1.5%
CCc1nnc(NS(=O)(=O)c2ccc(NC(=S)NC(=O)/C=C/c3ccccc3)cc2)s1 | -2.9%
O=C(Cn1cncn1)N/N=C/c1cccnc1 | -13.5%
Cc1ccc(Cn2ncc(Cl)c(Cl)c2=O)cc1 | 33.1%
CN1C(=S)N(c2cccnc2)C(=O)/C1=C\c1ccc(N(C)C)cc1 | 15.6%
O=c1cc(N=Nc2ccc(Cl)cc2)[nH]c(=O)[nH]1 | 52.2% (active)
O=C(/C=C\c1ccco1)c1ccc(NC(=O)c2ccco2)cc1 | 15.5%
CN(C)/C=C1\C(=O)ON=C1c1ccccc1 | -9.5%
O=C(NCc1nnc(SCc2ccc(C(F)(F)F)cc2)n1-c1ccccc1)C12CC3CC(CC(C3)C1)C2 | 89.4% (active)
O=C(/C=C\c1ccccc1)NCC(=O)N/N=C/c1ccc(O)cc1O | 10.7%
CC1Cc2ccccc2N1C(=O)c1cccnc1 (stereo not given) | 20.2%
O=C(Nc1cc([N+](=O)[O-])ccc1N1CCCC1)c1ccco1 | -5%
Cn1cc(/C=C/c2cc[n+](C)cc2)c2cc(Cl)ccc21 | 54.7% (active)
O=C(NCc1ccco1)C(=O)NCC1OCCCN1S(=O)(=O)c1ccc(Cl)cc1 (stereo not given) | -6.3%
Cc1c(C(=O)Nc2ccc3c(c2)OCCO3)sc2ncnc(N3CCCCC3C)c12 (stereo not given) | 1.3%
CCOC(=O)C1=C(O)c2ccccc2C(=O)/C1=C\c1ccc(CC)cc1 | 31.1%
COc1cccc(CNS(=O)(=O)c2ccc3c(c2)N(C(C)=O)CCO3)c1 | -10.2%
CC(C)N1CC=C2C(C#N)=C(N)C(C#N)(C#N)C(c3ccccc3)C2C1 (stereo not given) | 69% (active)
CC(C)S(=O)(=O)C1=NSC2=NC(=O)/C(=C\c3ccc(-c4cccc(C(=O)O)c4)o3)C(=N)N21 | -1.8%
Cc1ccc(NC(=O)c2nc[nH]c2C(=O)N[C@@H](C)c2ccccc2)cc1 | 53.8%
CC(C)(C)[C@H]1C=C(C(=O)NCc2nc3ccccc3[nH]2)O[C@@H](OCc2ccc(CO)cc2)C1 | 9.8%
